Here are results for 40 compounds from PubChem BioAssay (NCATS).

Each structure is given as a SMILES string. Inconclusive results are not listed. Where a call stands in place of a potency, no number is given. Unmarked numbers belong to inactive results. The source made the active and inactive calls. The call rests on the fitted dose curve; in most records, active means well fitted inhibition curve with a large enough effect; inconclusive means small, poorly fitted or top-dose-only effect; inactive means flat fitted curve, though single readings scatter.
Potency means the concentration at half of the fitted maximal effect.

Sequence of Glutathione peroxidase 1 (Homo sapiens) (P07203 whole entry, looked up): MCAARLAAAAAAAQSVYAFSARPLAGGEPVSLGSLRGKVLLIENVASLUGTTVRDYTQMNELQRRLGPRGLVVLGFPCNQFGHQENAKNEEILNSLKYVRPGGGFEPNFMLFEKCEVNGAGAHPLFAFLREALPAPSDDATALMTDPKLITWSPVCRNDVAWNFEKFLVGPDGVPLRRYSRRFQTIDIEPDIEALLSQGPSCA

The test addresses Glutathione peroxidase 1 (Homo sapiens) (UniProt P07203). In words: Primary qHTS Assay for Inhibitors of Recombinant Selenoprotein Glutathione Peroxidase 1 (GPX1) (AID 1845191). Further: nearly all actives have a fitted effect of over 65% in size. The conditions noted are these: recombinant GPX1, GR-coupled NADPH fluorescence, 15 min; series mostly up to 48.8 µM; activity, negative = inhibition: at the top concentration. The source says: Assay Provider: Elias S.J. Arner MD PhD.
Department of Medical Biochemistry and Biophysics
Karolinska Institutet, Solna, Stockholm, Sweden
Selenoprotein glutathione peroxidases (GPX), like the ubiquitously expressed GPX1 and the ferroptosis modulator GPX4, enact their antioxidant activities by reducing hydroperoxides using glutathione. […] GPX1 and GPX4 inhibitors have thus shown promise as anti-cancer agents. Existing inhibitors are often promiscuous, or modulate GPX activity only indirectly, so novel direct inhibitors identified through screening against GPX1 and GPX4 could be valuable. Here, we developed optimized glutathione reductase (GR)-coupled GPX assays for the biochemical high-throughput screen (HTS) of almost 12,000 compounds with known mechanisms of action. Initial hits were triaged using a GR counter-screen, assessed for isoform specificity using a separate GPX2 assay, and were assessed for general selenocysteine-targeting activity using a thioredoxin reductase (TXNRD1) assay. With this suite of assays, we identified novel GPX1/GPX2- and GPX4-specific inhibitors and can here present a validated pipeline for future discovery research for selenoprotein-targeting agents.
SEQUENCE No. (e.g., 1, 2, 3, etc.); […] (e.g., Cells, Incubation, Reagent, etc.); VALUE; DESCRIPTION.
1; Reagent 1; 3 uL; GPx1 enzyme or no enzyme control in 1536-well, black, solid Greiner assay plate.
2; Compound; 25 nL; Kalypsis pin tool (Wako USA) equipped with a 1536-well pin head.
3; Incubation; 30 min; room temperature.
4; Reagent 2; 1 uL; 10 nM GPX1, 1 mM GSH, 0.5 mM CHP, 0.5 mM NADPH, 100 nM GR, 0.01% BSA substrate
5; Detection; Fluorescence; ViewLux microplate reader, excitation 340 nm and emission 450 nm.
6; Incubation; 15 min; room temperature.
7; Detection; Fluorescence; ViewLux microplate reader, excitation 340 nm and emission 450 nm.
NOTES (numbers refer to Sequence numbers above)
1. 3 uL of 16.66 nM GPX1 and 0.016% BSA in assay buffer (50 mM Tris-HCl, 2 mM EDTA (pH 7.5), 150 mM NaCl) was added to columns 3-48 of 1536-well assay plates using a BioRAPTR Flying Reagent Dispenser (Let's Go Robotics (LGR), Carlsbad, CA). A no-enzyme control (0.01% BSA in TES assay buffer) was added to columns 1-2.
2. 25 nL of test compounds and DMSO controls were added to each well with a pin tool (Kalypsys).
3. The assay plates were incubated for 30 minutes at room temperature.
4. 1 uL of master mix (500 nM glutathione reductase (GR), 5 mM reduced glutathione (GSH), 2.5 mM NADPH in assay buffer) was added. 1 uL of cumene hydroperoxide (CHP) ([2.5 mM] in 50% EtOH) was then added within 5 minutes to initiate the reaction. Final concentrations were: 10 nM GPX1, 1 mM GSH, 0.5 mM CHP, 0.5 mM NADPH, 100 nM GR, 0.01% BSA.
5. Initial fluorescence readout (t=0) at 340/450 nm was measured using a ViewLux multimodal detector (PerkinElmer, Waltham, MA).
7. Endpoint fluorescence readout (t=15) at 340/450 nm was measured 15 min after room temperature incubation.
Turning to `CN(C)CCCN1c2ccccc2Sc2ccccc21`, the Potency entry is “inactive”.

In the case of `CCOC(=O)c1cnc2c(cnn2CC)c1NN=C(C)C`, the outcome was inactive.

`C[C@H](CS)C(=O)N1CCC[C@H]1C(=O)O`: the Potency result was “inactive”.

As to `CCn1cc(C(=O)O)c(=O)c2cc3c(cc21)OCO3`, the “activity, negative = inhibition” value is 1.03%.

For the compound `CNC1(C)C2CCC(C2)C1(C)C` (stereo not given), the Potency result was “inactive”.

`CCCC(C(=O)OCCN(CC)CC)(c1ccccc1)c1ccccc1`: the “activity, negative = inhibition” value was -12.2%.

For the compound `C#CCN(C)CCCOc1ccc(Cl)cc1Cl`, the “activity, negative = inhibition” value was -18.5%.

As for `NC(=O)N1c2ccccc2C=Cc2ccccc21`, the Potency result is “inactive”.

As to `CC(C)NCC(O)c1cc(O)cc(O)c1` (stereo not given), the “activity, negative = inhibition” value was -25%.

Take `Brc1c(NC2=NCCN2)ccc2nccnc12`: the Potency entry is “inactive”.

As to `Cc1nc2sccn2c(=O)c1CCN1CCC(=C(c2ccc(F)cc2)c2ccc(F)cc2)CC1`, the “activity, negative = inhibition” value is -11.6%.

On to `CCCN(CCC)C(=O)C(CCC(=O)O)NC(=O)c1ccccc1` (stereo not given), for which the Potency entry was “inactive”.

For the compound `CCCCCCCC/C=C\CCCCCCCC(=O)NCc1ccc(O)c(OC)c1`, the “activity, negative = inhibition” value was -16.3%.

Regarding `C=CCc1ccccc1OCC(O)CNC(C)C` (stereo not given), the Potency result is “inactive”.

For `COC(=O)[C@H]1[C@H]2C[C@@H]3c4[nH]c5cc(OC)ccc5c4CCN3C[C@H]2C[C@@H](OC(=O)c2cc(OC)c(OC)c(OC)c2)[C@@H]1OC`, the Potency entry was “inactive”.

Turning to `COc1ccc(CCN(C)CCCC(C#N)(c2cc(OC)c(OC)c(OC)c2)C(C)C)cc1OC` (stereo not given), the Potency entry was “inactive”.

Take `CCCCNC(=O)NS(=O)(=O)c1ccc(C)cc1`: the Potency result is “inactive”.

Turning to `O=C(O)CCCCCCCC(=O)O`, the Potency result was “inactive”.

With `CN(C)C(=O)Oc1cccc([N+](C)(C)C)c1`, the Potency result is “inactive”.

For `CCN(CC)CCNC(=O)c1ccc(NC(C)=O)cc1`, the “activity, negative = inhibition” value is -1.66%.

For the compound `CC(=O)[C@@]1(O)CC[C@H]2[C@@H]3CCC4=CC(=O)CC[C@]4(C)[C@H]3CC[C@@]21C`, the “activity, negative = inhibition” value is -10.7%.

Regarding `CC(C(=O)O)c1ccc(CC2CCCC2=O)cc1` (stereo not given), the Potency entry was “inactive”.

On to `CC(C)(C)c1ccc(C(=O)CCCN2CCC(OC(c3ccccc3)c3ccccc3)CC2)cc1`, for which the Potency entry is “inactive”.

Regarding `C[N+](C)(C)CCOC(=O)CCC(=O)OCC[N+](C)(C)C`, the Potency entry is “inactive”.

For the compound `COc1cc(Cc2cnc(N)nc2N)cc(OC)c1OC`, the Potency entry was “inactive”.

Regarding `CCNC(=O)N1CCN(CCCC(c2ccc(F)cc2)c2ccc(F)cc2)CC1`, the result was inactive.

On to `CC1=C(C)C(=O)C(CCCCC#CCCCC#CCO)=C(C)C1=O`, for which the “activity, negative = inhibition” value was -24.4%.

In the case of `COCCCC/C(=N\OCCN)c1ccc(C(F)(F)F)cc1`, the Potency entry is “inactive”.

Take `CCOC(=O)C1=C(C)NC(C)=C(C(=O)OC)C1c1cccc([N+](=O)[O-])c1` (stereo not given): the Potency result was “inactive”.

On to `CC(=O)OC(C)C[N+](C)(C)C` (stereo not given), for which the Potency result is “inactive”.

As for `OCCN1CCN(CC/C=C2/c3ccccc3Sc3ccc(C(F)(F)F)cc32)CC1`, the result was inactive.

On to `CN/C(=C\[N+](=O)[O-])NCCSCc1ccc(CN(C)C)o1`, for which the Potency entry is “inactive”.

Take `CCN(Cc1ccncc1)C(=O)C(CO)c1ccccc1` (stereo not given): the Potency entry is “inactive”.

Consider `NC(Cc1ccc(Cl)cc1)C(=O)O` (stereo not given), for which the result was inactive.

Turning to `Cc1nc2ccccn2c(=O)c1CCN1CCC(C(=O)c2ccc(F)cc2)CC1`, the “activity, negative = inhibition” value was 2.24%.

As to `CC(=O)OCC1=C(C(=O)O)N2C(=O)[C@@H](NC(=O)Cc3cccs3)[C@H]2SC1`, the Potency is 10.1 µM (active).

Turning to `O=C(O)CP(=O)(O)O`, the “activity, negative = inhibition” value was -13.9%.

For `CC(C)(C)NCC(O)c1cc(O)cc(O)c1` (stereo not given), the Potency result is “inactive”.

For the compound `Cc1ccc(S(=O)(=O)NC(=O)NN2CCCCCC2)cc1`, the Potency result was “inactive”.

With `COCC(=O)O[C@]1(CCN(C)CCCc2nc3ccccc3[nH]2)CCc2cc(F)ccc2[C@@H]1C(C)C`, the “activity, negative = inhibition” value is -21.3%.
